Assay outcomes (PubChem)
IL1B secr inh: inflammasome signaling inhibition, IL-1 beta readout; activity change, % at 57.5 µM; THP-1 LPS/ATP IL-1B secretion, AlphaLISA, 16 h; active compounds read low; 360,000 compounds, 4.7% hits; in the data active = activity change below about -50%; inconclusive = mostly about -30% to -49%
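THP-1 cells pretreated 1 hr with compounds (up to 57.5 uM final), then stimulated with LPS (250 ng/mL final) plus ATP (1.25 mM final); secreted IL-1B measured by AlphaLISA after 16 hr, decreased signal indicating inhibition.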
HT1080 IDH1KD tx: kills HT-1080 cells with IDH1 knockdown; HT-1080 IDH1 knockdown viability, ATP luminescence, 48 h; Potency, µM (series often up to 46.1 µM), hits mostly cytotoxic; 360,000 compounds, 2% hits
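Luminescent ATP read-out (CellTiter-Glo, 10 min at room temperature) after 48 h compound exposure at 37 °C gave viability of IDH1-knockdown HT-1080 cells. Activity was normalised to DMSO and cell-free wells, then fitted as concentration-response curves.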
TDP1 cell noCPT: qHTS for Inhibitors of human tyrosyl-DNA phosphodiesterase 1 (TDP1): qHTS in cells in absence of CPT; AID 686978, 2013; DT40 Tdp1-/- hTDP1 cells, no CPT, ATP luminescence, 48 h; Potency, µM (series often up to 46.2 µM), hits mostly inhibitors; 420,000 compounds, 15% hits; note: nearly all actives have a fitted effect of over 55% in size
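DT40 Tdp1-/-;hTDP1 cells, no CPT (DMSO vehicle only), 400 cells/well; compounds pin-transferred; ≥48 hr, 37 °C; CellTiter-Glo 30 min RT dark, luminescence read.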
HT1080NT lethal: kills 2HG-producing HT-1080-NT fibrosarcoma cells; HT-1080-NT fibrosarcoma viability, CellTiter-Glo ATP luminescence, 48 h; Potency, µM (titrated, usually from 46.1 µM), actives largely listed as cytotoxic; 360,000 compounds, 1.6% hits; AID 686970;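 note: NT is the 2HG producing partner of a matched IDH1 knockdown line; nearly all actives have a fitted effect of over 55% in size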
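HT-1080-NT fibrosarcoma cells (2HG-overproducing), 750 cells/well in RPMI with 5% FBS, dosed after 2 h and incubated 48 h at 37C. CellTiter-Glo luminescence normalized to DMSO and no-cell wells; concentration-response curves fitted and classed.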
TDP1 cell CPT: growth inhibition of DT40 Tdp1-/-;hTDP1 cells with camptothecin (screen for TDP1 inhibitors); chicken DT40 Tdp1-/-;hTDP1 cells + 20 nM CPT, ATP luminescence, 48 h; Potency, µM (titrated, usually from 46.2 µM), usual class: inhibitors; 420,000 compounds, 12% hits; AID 686979; note: nearly all actives have a fitted effect of over 55% in size
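Chicken DT40 Tdp1-/- cells stably complemented with human TDP1 were seeded at 400 cells/well in medium containing 20 nM camptothecin, exposed to pin-transferred compounds, and grown at 37 °C for at least 48 hr. Viability was read as ATP luminescence.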
Numbers stand for hits; 0 = inactive; ? = inconclusive; - = no result given; ! = repeats disagree; [ ] = another dose, or the depositor's remark. An excerpt weighted towards active compounds, which were near 19% of everything screened. Unless noted, calls come from the whole dose curve; as a rule, active = well fitted curve in the direction sought with a large enough effect; inconclusive = small, poorly fitted or top-dose-only effect, or another doubt; inactive = no such curve, though single readings can be large; an effect the other way counts as inactive or inconclusive.

SMILES	IL1B secr inh	HT1080 IDH1KD tx	TDP1 cell noCPT	HT1080NT lethal	TDP1 cell CPT
COC(=O)[C@@]12CCCN1[C@H](c1ccc(-c3ccc(OC)cc3)c(OC)c1)[C@H]1C(=O)N(C)C(=O)[C@H]12	0	0	?	0	?
CCN1C(=O)c2ccccc2Sc2ccc(C(=O)NCCN3CCOCC3)cc21	0	0	0	0	0
CN(Cc1ccccc1)C(=O)CN1C(=O)NC2(CCCc3sccc32)C1=O (centres undefined)	0	0	0	0	0
CCOC(=O)N1CCN(C(=O)c2ccc3c(c2)N(Cc2ccccc2)CCS3)CC1	0	0	26µM	0	?
COc1cc2c(cc1OC)C(C)N(S(=O)(=O)c1cn(C)c(C)n1)CC2 (centres undefined)	0	0	0	0	0
CCc1ccc(C(O)(CNCc2ccccc2)c2ccccc2)cc1 (centres undefined)	0	0	21µM	0	23µM
CC(C)(C)c1cc(=O)n(-c2ccccc2)[nH]1	-97.5	?	?	?	25.9µM
CC(C)(C)OC(=O)N[C@@H](Cc1ccccc1)C(=O)N[C@@H](CO)[C@H](O)[C@@H]1C[C@@H]1C(=O)NC1CC1	0	0	0	0	0
CCN1CCN(c2ccc(NC(=O)c3cc(S(=O)(=O)N4CCCC4)ccc3Cl)cc2)CC1	0	0	25.9µM	0	?
O=c1[nH]c(SCCOc2cccc3ccccc23)nc2ccccc12	0	0	7.3µM	?	?
COc1ccc(/C=C/C(=O)OC(C)CN2CCCCC2)cc1 (centres undefined)	0	0	0	0	0
CCOC(=O)C1=CCN(S(=O)(=O)c2cccc(Cl)c2)C1c1cccc(F)c1 (centres undefined)	?	0	21µM	0	21µM
COc1ccc(NC(=O)C2CCN(S(=O)(=O)c3ccc(Br)s3)CC2)cc1OC	0	0	0	0	0
O=C1N=C(N2CCN(c3ccccc3)CC2)S/C1=C\c1cn[nH]c1-c1ccccc1	0	0	13µM	0	20.6µM
CCc1c(C)nc2nncn2c1NCc1ccccc1	-	-	16µM	-	?
Cn1c(=O)oc2cc(S(=O)(=O)CCC(=O)N3CCN(c4cccc(Cl)c4)CC3)ccc21	-	-	11.6µM	-	18.4µM
CCOc1ccccc1NC(=O)c1c(NC(=O)COc2ccc(Cl)cc2)sc2c1CCCCC2	-	-	0	-	0
O=C(Nc1ccc2oc(-c3cccnc3)nc2c1)c1ccco1	?	0	0	0	0
FC(F)(F)c1ccccc1-c1nccc(-n2ccnc2)n1	-	-	0	-	?
COc1ccc(NC(=O)N2CCCC(c3nc(-c4ccc(OC)cc4)no3)C2)cc1 (centres undefined)	-54.4	0	?	0	?
Cc1cc(N2C3CCC2CC(O)(c2ccc(F)cc2)C3)nc(-c2ccccc2)n1 (centres undefined)	-56	0[9.24 µM]	?	14µM	?
CN(CC(=O)Nc1ccc(Cl)c(Cl)c1)CC(=O)Nc1ccc2c(c1)OCO2	-56.8	0	0	0	?
Cc1cc(Br)ccc1SCC(=O)OCC(=O)Nc1ccc2[nH]c(=O)[nH]c2c1	0	0	0	0	0
CCOC(=O)C1=CN(Cc2ccc(OC)cc2)C=C(C(=O)OCC)C1c1cccs1	-64	0	?	0	?
COc1ccc(NC(=O)CS(=O)c2cccc(C(F)(F)F)c2)cc1 (centres undefined)	0	0	0	0	0
SMILES	IL1B secr inh	HT1080 IDH1KD tx	TDP1 cell noCPT	HT1080NT lethal	TDP1 cell CPT
NC1=NC(=O)/C(=C\c2cccnc2)S1	0	0	0	0	?
COC(=O)c1ccc(CN(c2ccc(OC)cc2)S(=O)(=O)c2ccccc2)cc1	0	0	13µM	0	?
Cc1c(C(=O)NCCC2=CCCCC2)cccc1[N+](=O)[O-]	0	0	?	0	?
c1ccc(-c2cn(-c3ccccc3)c3ncnc(N4CCCCC4)c23)cc1	-57.3	?	18.4µM	?	9.2µM
CCCN1CCC(=O)N([C@H](CSc2ccc(C)cc2)CC(C)C)CC1	0	0	16µM	0	21µM
O=C(NCCc1nnc2n1CCN(Cc1ccsc1)CC2)c1ccc(F)cc1	-	-	0	-	0
O=C(NCc1ccccc1)c1cc(C2CCCN(C(=O)c3ccc4c(c3)CCO4)C2)on1 (centres undefined)	0	0	?	0	?
CCc1c(-c2ccccc2)nc2ccccc2c1C(=O)NC(C)c1ccccc1 (centres undefined)	-	-	23µM	-	?
COc1ccc(OC)c(CN2CCOc3ccc(CN4CCC(O)(c5cccnc5)CC4)cc3C2)c1	-	-	?	-	0[9.04 µM]
CCn1c(=O)c(CCC(=O)N2CCN(c3ccccn3)CC2)c(C)c2c(C)nn(-c3ccccc3)c21	0	0	21µM	?	16µM
CCc1ccc(NC(=O)C2=CC(c3ccc(OC)c(OC)c3)=NS(=O)(=O)N2C)cc1	0	0	18µM	?	12µM
COc1ccc2c(c1)C(=O)CCC2c1ccccc1 (centres undefined)	0	0	?	0	0
COC(=O)C[C@H]1c2cc(C(F)(F)F)ccc2S(=O)(=O)N1Cc1ccccc1	0	0	?	0	?
Cc1onc(-c2ccccc2)c1C(=O)OCC(=O)c1ccccc1	0	0	?	0	0
O=C(Cn1c(=O)n(CC2CCC(C(=O)NCCc3ccccc3)CC2)c(=O)c2ccccc21)Nc1ccccc1 (centres undefined)	-	-	0	-	0
COc1ccc(CCNS(=O)(=O)c2ccc(F)c(C(=O)Nc3ccc(Cl)cc3)c2)cc1OC	-	-	21µM	-	29µM
CCn1c(SCC(=O)Nc2cc(C)on2)nc2c([nH]c3ccccc32)c1=O	0	0	18µM	0	?
CCOc1cc(/C=C/c2ccc3cccc([N+](=O)[O-])c3n2)ccc1OCC(=O)N(C)C	0	0	?	0	23.1µM
O=C1CCC[C@@H]2Cc3nc4ccccc4cc3[C@@H]3CCN1[C@H]23	0	0	0	0	0
CCOC(=O)C1CCCN(c2c(Nc3ccc(C)c(C)c3)c(=O)c2=O)C1 (centres undefined)	0	0	?	0	16µM
CC(O)(c1cccc(F)c1)c1nc(-c2cnc3ccccc3c2)cs1 (centres undefined)	0	?	13µM	15µM	15µM
CCC(=O)Nc1cccc(NC(=O)c2ccccc2Cl)c1	0	0	0	0	0
Cc1nccn1CC(O)COc1ccc(Cl)cc1Cl (centres undefined)	0	0	15µM	?	?
O=C(N/N=C/C=C/c1ccccc1)c1cc(C2CC2)[nH]n1	-54	0	0	0	0
COc1ccc2c(c1)C(=O)/C(=C/C=C/c1ccccc1)CC2	0	0	0	0	0
O=C(Nc1c(C(=O)N2CCN(c3ccccn3)CC2)oc2ccccc12)c1ccc([N+](=O)[O-])cc1	0	0	?	0	23µM
